High-throughput results from PubChem BioAssay.
An excerpt weighted towards active compounds, which were near 2.3% of everything screened.
PTHR1 agonist: qHTS for PTHR1 Agonists: Primary Screen. HEK293 GP2 PTHR1 cells, GloSensor cAMP luminescence, 1 h. Potency, µM (titrated, usually from 115 µM), usual class: activators. actives 0.075% (n = 410,000). AID 743266, 2014; further: nearly all actives have a fitted effect of over 55% in size
Target sequence (Q03431 whole entry, looked up): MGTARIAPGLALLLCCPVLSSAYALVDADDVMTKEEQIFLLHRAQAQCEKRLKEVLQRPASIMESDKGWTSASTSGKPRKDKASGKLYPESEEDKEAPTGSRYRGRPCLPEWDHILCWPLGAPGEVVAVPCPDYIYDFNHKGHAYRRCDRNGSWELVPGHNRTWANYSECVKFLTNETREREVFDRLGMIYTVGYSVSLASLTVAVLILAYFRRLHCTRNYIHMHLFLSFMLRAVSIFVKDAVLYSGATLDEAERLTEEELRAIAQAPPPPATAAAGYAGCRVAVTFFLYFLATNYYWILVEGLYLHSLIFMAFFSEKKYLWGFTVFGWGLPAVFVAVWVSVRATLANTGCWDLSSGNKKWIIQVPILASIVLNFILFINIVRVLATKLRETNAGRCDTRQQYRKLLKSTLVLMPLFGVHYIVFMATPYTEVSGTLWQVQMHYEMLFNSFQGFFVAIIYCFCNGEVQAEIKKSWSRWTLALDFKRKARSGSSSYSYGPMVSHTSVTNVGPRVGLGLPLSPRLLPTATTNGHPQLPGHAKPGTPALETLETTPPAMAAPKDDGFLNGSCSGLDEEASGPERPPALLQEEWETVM
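HEK-293-derived GP2 cells expressing PTHR1 and a GloSensor cAMP reporter, 3,000/well, plated overnight, given luciferin plus IBMX (each 0.5 mM as added) for 1 h at 37 °C, then compound for 1 h at 37 °C. Luminescence was read after 15 min at room temperature.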
GRP78 ERSR act: qHTS for Inducers of the Endoplasmic Reticulum Stress Response (ERSR) in Human Glioma: qHTS | U87-MG GRP78 promoter luciferase reporter, 16 h | Potency, µM, usual class: activators | actives 0.02% (n = 420,000) | AID 602332, 2012; further: series mostly up to about 76 µM; nearly all actives have a fitted effect of over 35% in size
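Stably transfected U87-MG glioma cells carrying a GRP78-based luciferase sensor; 16 h compound incubation. Luminescence end-point read 10 min after Bright-Glo addition at room temperature.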
GLP-1R inv ag: qHTS of GLP-1 Receptor Inverse Agonists (Inhibition Mode); Glucagon-like peptide 1 receptor (Homo sapiens), P43220; actives 1.6% (n = 410,000); AID 624417, 2012; Potency, µM (highest dose often 38.3 µM), most hits filed as inhibitors; HEK293 GLP-1R CRE-luciferase, luminescence, 24 h; GLP-1R form is constitutively active; further: nearly all actives have a fitted effect of over 55% in size
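Using stably transfected HEK293 (constitutively active GLP-1R, cAMP-luciferase reporter), compounds were incubated 24 hr and luciferase measured by luminescence.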
GLS inh: qHTS for Inhibitors of Glutaminase (GLS); Potency, µM (highest dose often 45.5 µM), actives largely listed as inhibitors; GLS enzymatic activity, qHTS titration; AID 624170, 2012; Glutaminase kidney isoform, mitochondrial (Homo sapiens), O94925; actives 0.21% (n = 410,000)
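Glutamate formation by hKGA was monitored fluorometrically using coupled glutamate oxidase, HRP and Amplex Red. Substrate was added as 1 mM L-glutamine solution; incubation was 30 min at RT after an initial read.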
12-LOX inh: Primary qHTS assay for inhibitors of human arachidonate 12S-lipoxygenase (ALOX12): Round 2. purified 12hLO, xylenol orange hydroperoxide absorbance. Polyunsaturated fatty acid lipoxygenase ALOX12 (Homo sapiens), P18054. Potency, µM (doses to about 108 µM), most hits filed as inhibitors. AID 1671190, 2021. actives 1.1% (n = 580,000)
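Purified human 12hLO (150 nM final) in 25 mM Hepes, 0.01% Triton X-100, pH 7.0 was preincubated 15 min at room temperature with compound. Then 40 uM arachidonic acid was added, 30 min. Hydroperoxide was read by Fe-XO absorbance ratio 573/405 nm.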
GLP-1R agonist: qHTS of GLP-1 Receptor Agonists; Glucagon-like peptide 1 receptor (Homo sapiens), P43220; HEK293 GLP-1R CRE-luciferase, luminescence, 4-6 h; cells express a hypersensitive GLP-1R form; Potency, µM (doses to about 45.6 µM), hits mostly activators; actives 0.007% (n = 380,000)
Large screens that a line does not name were inactive; ! = not active in a repeat. The call rests on the fitted dose curve; in most records, active means well fitted curve in the direction sought with a large enough effect; inconclusive means small, poorly fitted or top-dose-only effect, or another doubt; inactive means no such curve, though single readings can be large; an effect the other way counts as inactive or inconclusive.

O=C(c1ccco1)N1[C@H]2CC[C@@H]1c1cnc(-c3ccc(F)cc3)nc1C2	none (no result: PTHR1 agonist, GRP78 ERSR act, GLP-1R inv ag, GLS inh, GLP-1R agonist)
CC(C)NC(=O)C(C)Cl (centres undefined)	none (no result: PTHR1 agonist, GRP78 ERSR act, GLP-1R inv ag, GLS inh, GLP-1R agonist)
Cc1noc(C)c1COc1ccc(CC(=O)N2CCN(CC(=O)N3CCOCC3)CC2)cc1	none (no result: PTHR1 agonist, GRP78 ERSR act, GLP-1R inv ag, GLS inh, GLP-1R agonist)
Cc1nc(-c2ccccc2Br)cc([C@H]2CN3CC[C@H]2C[C@@H]3CNC(=O)c2ccccc2)n1	none (no result: PTHR1 agonist, GRP78 ERSR act, GLP-1R inv ag, GLS inh, GLP-1R agonist)
COc1ccc2[nH]c(C)c(CCNCc3cc(OC)c(OC)c(OC)c3)c2c1	GLP-1R inv ag inconclusive, GLS inh inconclusive
O=c1c2ccccc2nc(/C=C/c2ccccc2)n1-c1ccc(O)cc1	GLP-1R inv ag 5.6µM
O=C(Cc1ccc(Cl)cc1)N1Cc2ccccc2CC2(CCCN2CC2CCNC2)C1 (centres undefined)	none (no result: PTHR1 agonist, GRP78 ERSR act, GLP-1R inv ag, GLS inh, GLP-1R agonist)
CCOc1cccc(=NC2CCCCC2)c2c(C)n(C)c(C)c12	GLP-1R inv ag 10µM
COc1ccc(OC)c(N2C(=O)NC(=O)/C(=C\c3ccc([N+](=O)[O-])s3)C2=O)c1	GLS inh 10µM, 12-LOX inh inconclusive
O=C(Nc1ccc(Br)cc1)c1cc(Br)cc(Br)c1O	12-LOX inh 40µM (no result: PTHR1 agonist, GLP-1R inv ag)
COc1ccc2c(c1)C1(CCNC1)C(=O)N2 (centres undefined)	none (no result: PTHR1 agonist, GRP78 ERSR act, GLP-1R inv ag, GLS inh, GLP-1R agonist)
CCCCN1C(=O)/C(=C/C=C/c2ccco2)C(=O)NC1=S	12-LOX inh 6.3µM
O=C1NC(=O)N(c2ccccc2)C(=O)/C1=C\C=C\c1ccccc1	GLP-1R inv ag inconclusive, GLS inh inconclusive, 12-LOX inh 25µM
O=c1c2ccccc2nc(/C=C/c2ccc(O)cc2)n1-c1ccccc1O	GLP-1R inv ag inconclusive, 12-LOX inh inconclusive
Cc1ccc(OP2(=O)Nc3cc(C)c(C)cc3S2)cc1 (centres undefined)	GLP-1R inv ag inconclusive, 12-LOX inh 20µM
O=Cc1c(C(=O)O)n(Cc2ccc(Cl)cc2)c2ccccc12	GLP-1R inv ag inconclusive, 12-LOX inh 11µM
COc1ccc(-c2cn(C[C@H]3CC4CCN3C[C@@H]4C(=O)NCc3ccc(F)cc3)nn2)cc1 (some centres undefined)	none (no result: PTHR1 agonist, GRP78 ERSR act, GLP-1R inv ag, GLS inh, GLP-1R agonist)
CN1Cc2ccccc2-n2ccnc2C12CCN(C(=O)Cc1cccs1)CC2	none (no result: PTHR1 agonist, GRP78 ERSR act, GLP-1R inv ag, GLS inh, GLP-1R agonist)
CC[C@H]1CN2CC[C@H]1C[C@@H]2CNC(=S)Nc1ccc(C)cc1Br	none (no result: PTHR1 agonist, GRP78 ERSR act, GLP-1R inv ag, GLS inh, GLP-1R agonist)
CN(C(=O)CNC(=O)OCc1ccccc1)c1ccc(Br)cc1C(=O)c1ccccc1Cl	GLP-1R inv ag 2.8µM
O=C1C2CC=CCC2C(=O)N1SC(Cl)(Cl)Cl (centres undefined)	GLS inh inconclusive, 12-LOX inh 40µM (no result: PTHR1 agonist, GLP-1R inv ag)
Cc1nc(-c2cccs2)cc([C@H]2CN3CC[C@H]2C[C@@H]3COC(=O)Nc2ccc(C(C)C)cc2)n1	12-LOX inh 45µM (no result: PTHR1 agonist, GRP78 ERSR act, GLP-1R inv ag, GLS inh, GLP-1R agonist)
O[C@H]1[C@H](NCc2ccncc2)[C@H]2CO[C@H](O2)[C@@H]1N1CCOCC1	none (no result: PTHR1 agonist, GRP78 ERSR act, GLP-1R inv ag, GLS inh, GLP-1R agonist)
O=C1OC(c2cc(I)c(O)c(I)c2)(c2cc(I)c(O)c(I)c2)c2ccccc21	GLS inh 25µM, 12-LOX inh 10µM (no result: PTHR1 agonist, GLP-1R inv ag)
COc1ccc(CNCCc2c(C)[nH]c3ccc(OC(F)(F)F)cc23)c(OC)c1	GLP-1R inv ag 2µM, 12-LOX inh inconclusive
N#Cc1cccc(-c2ccc3n(c2=O)C[C@H]2C[C@@H]3CN(C(=O)CSCC(=O)O)C2)c1	none (no result: PTHR1 agonist, GRP78 ERSR act, GLP-1R inv ag, GLS inh, GLP-1R agonist)
CCCCn1c(O)c(C=NC2CC3CCC2(C)C3(C)C)c(=O)[nH]c1=O (centres undefined)	GLP-1R inv ag 5.6µM
COc1ccc(-c2cc([C@H]3CN4CC[C@H]3C[C@@H]4CNC(=O)NC(C)C)nc(C)n2)cc1OC	12-LOX inh 32µM (no result: PTHR1 agonist, GRP78 ERSR act, GLP-1R inv ag, GLS inh, GLP-1R agonist)
